Among all 330,000 compounds or so, about 2,800 (0.85%) were called active. The list comes from a sample in which actives are over-represented; it also holds similar structures and randomly drawn compounds. Unmarked numbers belong to inactive results.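 Rule for the calls: active = mean inhibition across replicates of 60% or more, whatever share of single replicates reaches that level; inconclusive = some that reach 60%, reason not given; inactive = mean inhibition across replicates below 60%.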
Assay: inhibitors of MITF-dependent TRPM1 promoter reporter, primary screen, cell-based, SK-MEL-5, single point, luciferase (AID 488899)
Settings: SK-MEL-5 TRPM1 promoter luciferase, 24 h; at 12.5 µM; stronger effect = higher value

In order of falling inhibition:
1. COc1ccc2sc(N(CCCN(C)C)C(=O)c3ccc(S(=O)(=O)N(C)C4CCCCC4)cc3)nc2c1  55.2%
2. Cc1ccc2nc(-c3ccc(Br)cc3)cn2c1  50.5%
3. Cc1ccc(-c2cn3cc([N+](=O)[O-])ccc3n2)cc1  48.1%
4. CCOC(=O)N1CCN(C(=O)C2CCCN(c3ncnc4c3sc3cccc(F)c34)C2)CC1 (stereo unspecified)  28.8%
5. CNN/C(N=Cc1ccc([N+](=O)[O-])s1)=N\S(=O)(=O)c1cc(C)c(Cl)cc1SCc1ccccc1  24.1%
6. Cc1ccc(NC(=O)c2cccc(S(=O)(=O)N3CCCc4ccccc43)c2)nc1  23.9%
7. N#CC1=C(N)Oc2cc(N)ccc2C1c1ccccc1 (stereo unspecified)  23.5%
8. O=C(C[C@H]1C[C@H](C(=O)N2CCOCC2)[C@@]2(CCC3CCCC3)c3[nH]c4ccc(Cl)cc4c3CCN2C1=O)NCc1ccco1  21.2%
9. Cc1cc(NC(=O)C(C)SCC(=O)Nc2cccc(S(=O)(=O)N3CCCCCC3)c2)no1 (stereo unspecified)  18.1%
10. N=C1C(c2nc3ccccc3s2)=C(O)CN1NC(=O)c1ccc([N+](=O)[O-])cc1  14.1%
11. COc1cc2c(cc1OC)C(Nc1ccc(S(N)(=O)=O)cc1)=NC(C)(C)C2  12.1%
12. CC(C)c1cc(C(=O)N/N=C/C(Br)=C/c2ccccc2)n[nH]1  11.7%
13. CC(=O)N(C1=C(Cl)C(=O)c2ccccc2C1=O)c1ccc(C(=O)O)cc1  11.6%
14. COc1ccc(NC(=O)N2CCCC2C(=O)NCc2ccccc2Cl)cc1 (stereo unspecified)  11.5%
15. C=CCNc1nnc(SCC(=O)N2CCCCC2)c2ccccc12  11.5%
16. O=C(O)c1cc(S(=O)(=O)N(Cc2ccccc2)c2cccc(C(F)(F)F)c2)ccc1Cl  11.3%
17. CCN(CC)S(=O)(=O)c1cccc(NC(=O)c2ccc(S(=O)(=O)N3CCCC3)cc2)c1  11%
18. CCOc1ccc(NC(=O)CSc2nc3ccccc3c(=O)n2Cc2cccs2)cc1  9.83%
19. COc1ccc(-c2cc(C(=O)NC(Cc3c[nH]c4ccccc34)C(=O)O)c(C)o2)cc1OC (stereo unspecified)  9.33%
20. COc1cc([N+](=O)[O-])ccc1NC(=O)COC(=O)CCOc1ccc(C)cc1  8.46%
21. CC(C)Cn1c(CCC(=O)O)ccc1-c1cccs1  7.94%
22. CC1CCN(C(=O)c2cccc(S(=O)(=O)N3CCCc4ccccc43)c2)CC1  7.39%
23. COc1ccc(C(=O)NCC(c2ccco2)N2CCc3ccccc32)cc1OC (stereo unspecified)  5.95%
24. CCC(=O)Nc1nnc(S(=O)(=O)N2CCCc3ccccc32)s1  5.17%
25. CC1(C)N=C(N)NC(Nc2ccc(Cl)cc2)=N1  4.8%
26. N#Cc1cc([N+](=O)[O-])ccc1Oc1cccc(/C=N/NC(=O)c2ccc(Cl)cc2)c1  4.52%
27. O=C(N/N=C/c1cccc(OCc2ccccc2)c1)c1ccc(Br)o1  4.51%
28. COC(=O)Cc1nc2c(N)nc(N)nc2[nH]c1=O  3.9%
29. COc1ccc(C(=O)NC(Cc2ccc(OC(=O)c3ccc(OC)cc3)cc2)C(=O)O)cc1 (stereo unspecified)  3.82%
30. Cc1cccc(-n2ncc(C#N)c2-n2cccc2)c1  3.18%
31. COc1cc2c(cc1OC)C(C(C)C)=NC(C)(C)C2  2.2%
32. COc1ccc(C(=O)NC2CC(C)(C)NC(C)(C)C2)cc1OC  1.95%
33. Cn1cc(S(=O)(=O)N2CCN(c3ccc(F)cc3)CC2)c(=O)n(C)c1=O  1.94%
34. CCOc1ncccc1C(=O)OCC(=O)c1c[nH]c2ccccc12  1.75%
35. COc1ccc(CCNC(=O)c2cnc(Cl)c(Cl)c2)cc1  1.33%
36. O=C(Nc1cc2c3c(c1)C1CCCC1CN3CC1CCCC21)c1ccc([N+](=O)[O-])cc1 (stereo unspecified)  1.02%
37. O=C(Nc1c[nH]c(=O)[nH]c1=O)OCc1ccccc1  0.994%
38. Cn1c(=O)n(C)c2cc(S(=O)(=O)N3CCCc4ccccc43)ccc21  0.873%
39. CC(C)C[C@@H](NC(=O)[C@H]1CCCN1C(=O)Cc1ccccc1)C(N)=O  0.4%
40. O=C(CCCCCCCC(=O)N1CCCCC1)N1CCCCC1  0.359%
41. O=C(N/N=C/c1ccccn1)C12CC3CC(CC(C3)C1)C2  0.297%
42. CCN(CC(=O)Nc1ccc(OC)cc1)C(=O)CSCc1ccc(C)cc1  -0.141%
43. COc1ccc(-n2c(C)nn(CC3CC3)c2=O)cc1  -0.556%
44. C=CCn1c(CNS(=O)(=O)c2ccc(Br)cc2)nnc1SC  -0.805%
45. Cc1cc(C(=O)N/N=C/c2ccccn2)c2ccccc2n1  -2.21%
46. CC(=O)N(OCc1ccc(OC(C)C)c(Cl)c1)C(C)=O  -2.52%
47. CC(C(=O)NC1CCCC1)N1CCN(S(=O)(=O)c2ccccc2Cl)CC1 (stereo unspecified)  -2.61%
48. CC(=O)Oc1ccc2c(c1)C(=O)c1ccccc1C2=O  -2.87%
49. COC(=O)C1=C(NC(=O)C(C)(C)C)CCS1  -3.02%
50. CCC1CCCCN1C(=S)Nc1ccc(SC(F)F)cc1 (stereo unspecified)  -3.13%
51. CCOC(=O)c1ccccc1NC(=O)CSc1nc2c(sc(=S)n2CC)c(=O)[nH]1  -3.35%
52. O=C(COC(=O)c1ccc([N+](=O)[O-])cc1Cl)NC(=O)c1ccccc1  -3.45%
53. NC(=O)C1(N2CCCC2)CCN(Cc2ccccc2)CC1  -3.66%
54. OCC1(CO)CC2(C1)CC(CO)(CO)C2  -3.8%
55. COc1ccc(C(=O)CCC(=O)Nc2ccc(Cl)cc2)cc1  -4.44%
56. Nc1ncnc2c1cnn2C1CC(O)C(CO)O1 (stereo unspecified)  -4.63%
57. CC(C)(C)OC(=O)NC(Cc1ccccc1)C(=O)NC(CSC1CCCCO1)C(=O)NN (stereo unspecified)  -5.98%
58. COc1ccc(NC(=O)COC(=O)c2ccncc2)c(OC)c1  -6.34%
59. Cc1cc2oc(=O)cc(CN3CCN(Cc4ccccc4)CC3)c2cc1C  -7.61%
60. Cc1ccc(-n2nc(N)c3c(=O)oc(N(C)C)nc32)cc1  -8.9%
61. COc1ccc2[nH]c3c(c2c1)CCN1C(=O)C(CC(=O)NCCCN(C)C)C[C@H](C(=O)N2CCOCC2)[C@@]31CCC1CCCC1 (stereo partly specified)  -12.1%
62. CCc1ccc(-c2cc(C)no2)cc1S(=O)(=O)NCCc1ccc(S(N)(=O)=O)cc1  -13.2%
63. Cc1[nH]c2c(C(=O)N3CCCC(CCC(=O)NCc4ccccc4F)C3)cccc2c1C (stereo unspecified)  -16%
64. CCOc1ccc(CN2CCNC(=O)C2CC(=O)NCCCC2CCCC2)cc1 (stereo unspecified)  -18.3%
65. CCOc1ccc(-n2cnc3c(=O)[nH]c(N)nc32)cc1  -21.7%
66. O=C(NCC1(N2CCCCC2)CCCCC1)c1cccc(S(=O)(=O)Nc2ccccc2Cl)c1  -26.7%
67. COc1cccc2sc3cc(NCC[C@@H]4CCCN4C)ccc3c(=O)c12  -35.6%
68. COc1ccc2sc(-c3ccc(N(C)C)cc3)c(C#CCO)c2c1  -46.5%
69. COCCn1c(=NC(=O)c2ccccc2[N+](=O)[O-])sc2cc(S(C)(=O)=O)ccc21  -52%
70. COc1ccccc1N1CCN(/N=C\C(Br)=C\c2ccccc2)CC1  -56.4%
71. CCc1ccc2nc(N(CCCN(C)C)C(=O)c3ccc4c(c3)OCCO4)sc2c1  -67.8%
72. COC(=O)c1sccc1NC(=S)Nc1ccc(C)cc1  -74.3%
73. COc1ccc2sc(-c3ccc(N(C)C)cc3)c(-c3ccc4cc[nH]c4c3)c2c1  -103%
74. C=CCNc1cnn(-c2ccc(C)cc2)c(=O)c1Cl  -110%

In the case of CCCc1ccc(OCc2ccc(C(=O)N/N=C/c3cccc([N+](=O)[O-])c3)o2)c(OC)c1, the inhibition is reported as 69.2% (active).
In the case of CN(C)CCCN(C(=O)c1ccc(S(=O)(=O)N2CCCc3ccccc32)cc1)c1nc2ccc(F)cc2s1, the inhibition is reported as 70.8% (active).
With O=C(NC(Nc1nc2ccc([N+](=O)[O-])cc2s1)(C(F)(F)F)C(F)(F)F)c1ccccc1 the inhibition was 70.9% (active).
For O=C(Nc1nc2ccc([N+](=O)[O-])cc2s1)c1ccc(S(=O)(=O)N2CCCc3ccccc32)cc1, the inhibition was 75.6% (active).
In the case of CN(C)CCCN(C(=O)c1ccc(S(=O)(=O)N2CCCCCC2)cc1)c1nc2ccc(Br)cc2s1, the inhibition is reported as 92.8% (active).
With COc1ccc2c(c1)c(=Cc1ccc(N(C)C)cc1)c1cc(-c3ccccc3)[n+](C)n12 the inhibition was 95.7% (active).
With COc1ccc(CNC(=O)C[C@H]2C[C@H](C(=O)N3CCOCC3)[C@@]3(CCC4CCCC4)c4[nH]c5ccc(Cl)cc5c4CCN3C2=O)cc1OC the inhibition was 72.7% (active).
For O=C1C(Cl)=C(Oc2ccccc2)C(=O)c2ccccc21, the inhibition was 89.7% (active).
With Cc1cccc(-n2ncc(Cl)c(Cl)c2=O)c1 the inhibition was 72.1% (active).
In the case of CNC[C@H](CC1CCCCC1)NC[C@H](NCCC1CCCC1)[C@H](C)O, the inhibition is reported as 78.2% (active).
In the case of Cc1ccc(-c2cn3cc(C)ccc3n2)cc1, the inhibition is reported as 93.3% (active).
With Cc1cc2oc3ccc(NCCC4CCCN4C)cc3c(=O)c2cc1C (stereo unspecified) the inhibition was 82.2% (active).
With COc1ccc(CS(=O)/C(Cl)=C(/Cl)C(=O)Nc2ccc(OC)nc2)cc1 (stereo unspecified) the inhibition was 99.4% (active).
For COc1ccc(NC(=O)/C(Cl)=C(/Cl)S(=O)Cc2ccc(C)cc2)cn1 (stereo unspecified), the inhibition was 113% (active).
With Cc1nnc(N/N=C/c2ccccn2)[nH]c1=O the inhibition was 79.6% (active).
In the case of COc1cc2c(cc1O)C(SC)=NC(C)(C)C2, the inhibition is reported as 73.8% (active).
With Cc1cc(-c2n[nH]c(=S)n2/N=C/C(Br)=C/c2ccccc2)n[nH]1 the inhibition was 71.3% (active).
